EPAC1 agonist: activates human EPAC1 exchange factor; O95398; EPAC1 agonist qHTS, biochemical assay; response scale: 100% = response to 6.5 mM cAMP; Potency, µM (top dose mostly 154 µM), inactives show at the highest dose activation, hits mostly activators; 360,000 tested, 0.073% active; AID 720707; further: nearly all actives have a fitted effect of over 60% in size
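Fluorescent GDP-exchange assay: 100 nM EPAC1 with 250 nM Rap1B preloaded with BODIPY-GDP and 50 uM GDP; compounds tested as concentration series, 5 min at room temperature, then read every 5 min for 30 min (ex 480/em 540 nm); normalized to 6.5 mM cAMP.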
EPAC2 ag: agonists of human EPAC2 (RAPGEF4). AID 720711. EPAC2 activation, biochemical qHTS; response scale: 100% = 6.5 mM cAMP response. 360,000 tested, 0.079% active. Q8WZA2. Potency, µM (titrated, usually from 154 µM), for the others: top-dose activation, most hits filed as activators; further: nearly all actives have a fitted effect of over 50% in size
Target sequence (Q8WZA2 whole entry, looked up): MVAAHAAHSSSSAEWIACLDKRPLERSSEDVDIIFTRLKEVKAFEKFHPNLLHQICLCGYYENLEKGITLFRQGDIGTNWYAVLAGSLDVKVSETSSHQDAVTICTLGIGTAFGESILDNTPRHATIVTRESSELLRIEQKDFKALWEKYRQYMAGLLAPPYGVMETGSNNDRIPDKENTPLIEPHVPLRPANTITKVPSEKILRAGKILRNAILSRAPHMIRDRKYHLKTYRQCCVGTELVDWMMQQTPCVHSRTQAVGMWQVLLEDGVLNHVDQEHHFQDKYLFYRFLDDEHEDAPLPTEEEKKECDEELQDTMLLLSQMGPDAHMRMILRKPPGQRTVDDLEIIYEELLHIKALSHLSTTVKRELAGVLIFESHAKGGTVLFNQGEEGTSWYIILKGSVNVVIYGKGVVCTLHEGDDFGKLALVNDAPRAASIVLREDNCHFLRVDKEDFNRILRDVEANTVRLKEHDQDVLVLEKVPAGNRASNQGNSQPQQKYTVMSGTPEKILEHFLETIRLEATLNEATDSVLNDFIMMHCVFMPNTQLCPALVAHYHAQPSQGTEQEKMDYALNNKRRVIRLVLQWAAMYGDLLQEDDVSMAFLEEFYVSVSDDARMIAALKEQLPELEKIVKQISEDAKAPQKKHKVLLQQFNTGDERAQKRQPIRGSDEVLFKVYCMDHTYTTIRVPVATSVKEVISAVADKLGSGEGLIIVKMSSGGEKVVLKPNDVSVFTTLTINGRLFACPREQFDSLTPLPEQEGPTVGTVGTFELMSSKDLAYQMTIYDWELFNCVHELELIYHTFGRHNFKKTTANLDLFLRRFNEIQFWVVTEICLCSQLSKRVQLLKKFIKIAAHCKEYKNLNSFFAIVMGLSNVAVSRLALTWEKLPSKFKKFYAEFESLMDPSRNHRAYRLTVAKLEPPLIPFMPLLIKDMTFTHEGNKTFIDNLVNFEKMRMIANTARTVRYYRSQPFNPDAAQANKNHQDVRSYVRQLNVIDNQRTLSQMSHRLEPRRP
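Setup: EPAC2 100 nM, labeled Rap1B complex 250 nM, free GDP 50 uM. Compound titrations pinned in, brief spin, 5 min room temperature incubation. Kinetic fluorescence read over 30 min, normalized to 6.5 mM cAMP.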
EPAC2 antag: blocks human EPAC2 exchange factor; AID 720708; 360,000 tested, 0.18% active; Q8WZA2; EPAC2 GEF exchange of Rap1B-BODIPY-GDP, fluorescence; Potency, µM (titrated, usually from 114 µM), for the others: at the highest dose activity, negative = inhibition, actives largely listed as inhibitors; further: on the % scale 0 is the no-effect control and ±100 the full control effect; nearly all actives have a fitted effect of over 45% in size
EPAC1 antagonist: EPAC1 (human) antagonism. O95398. EPAC1 GEF assay, Rap1b-BODIPY-GDP exchange fluorescence. Potency, µM (doses to about 115 µM), inactives show at the highest dose activity change, negative = inhibition, hits mostly inhibitors. 360,000 tested, 0.14% active. AID 720709;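 further: plate controls were vehicle for no effect and positive control for full effect; nearly all actives have a fitted effect of over 50% in size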
B2AR arrestin: recruits beta-arrestin to the human beta2-adrenergic receptor. Potency, µM (highest dose often 46.1 µM), for the others: at the top dose activation, most hits filed as activators. P07550. AID 492947. 330,000 tested, 0.02% active. beta-arrestin recruitment to beta2AR, cell-based reporter;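 further: 0% = DMSO controls and full agonism = EC100 isoproterenol or metaproterenol; nearly all actives have a fitted effect of over 65% in size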
Active calls of the source: *; ? = inconclusive; · = no result given. Most compounds without a hit are left out; they make up all but 0.4% or so of the library. The call rests on the fitted dose curve; in most records, active means well fitted curve in the direction sought with a large enough effect; inconclusive means small, poorly fitted or top-dose-only effect, or another doubt; inactive means no such curve, though single readings can be large; an effect the other way counts as inactive or inconclusive. Potency means the concentration at half of the fitted maximal effect.

SMILES	EPAC1 agonist	EPAC2 ag	EPAC2 antag	EPAC1 antagonist	B2AR arrestin
N#Cc1c(-c2ccc(F)cc2)cc(-c2ccccc2)nc1SCC(=O)NCC(=O)O	9%	-5%	13%	79µM*	-1%
O=C(O)CN1C(=O)/C(=C\c2cc(Br)ccc2OCc2ccccc2Cl)SC1=S	5%	10%	-9%	40µM*	0%
O=C1Nc2ccccc2/C1=N\N=C\c1ccc(O)c(O)c1	2%	-9%	-16%	40µM*	3%
Cc1cccc(C)c1NC(=O)CN1C(=O)S/C(=C\c2cccn2-c2cccc(C(=O)O)c2)C1=O	?	19%	?	?	-1%
COC(=O)c1ccccc1C(=O)c1cccc2ccccc12	7%	14%	45µM*	-17%	-1%
COC(=O)c1ccc(-n2c(C)cc(C(=O)CCl)c2C)cc1	3%	12%	35µM*	-27%	0%
O=C(C[C@@H]1C[C@H]2c3cc(NC(=O)C4CCC4)ccc3O[C@H]2[C@@H](CO)O1)NCc1ccc(-c2ccccc2)cc1	-22%	-10%	11%	0%	·
CCOc1ccc2nc(N3C(=O)CNC3=S)sc2c1	4%	7%	2%	-1%	4µM*
CCCCCCCCCCCCN1[C@@H](CC(=O)O)c2cc(C(F)(F)F)ccc2S1(=O)=O	-39%	-12%	?	79µM*	·
CC1C/C(=N\NC(N)=S)c2cc(Cl)ccc2S1 (stereo unspecified)	-3%	10%	17%	-6%	6.3µM*
COC(=O)c1cc(S(=O)(=O)N2CCOCC2)c(Cl)cc1N1CCOCC1	6%	2%	9%	8%	0%
COc1ccc(C(=O)OCC(=O)NC2CC2)cc1S(=O)(=O)Nc1ccc(C)cc1	1%	10%	-8%	3%	0%
CCN1C(=O)c2cccc3c(Cl)ccc(c23)C1=O	15%	5%	0%	-17%	0%
C[C@@H]1CN([C@H](C)CO)C(=O)c2cc(Br)cnc2O[C@@H]1CN(C)C(=O)Nc1cccc(F)c1	-3%	-1%	4%	8%	·
Cc1cc(C(=O)c2ccccc2)cc(C)c1O	-2%	-1%	13%	-1%	·
N#CC1(Nc2ccc(Br)cc2)CCCC1	9%	12%	-16%	-7%	·
COc1cccc(NC(=O)c2csc3c2CCCC3)c1	100µM*	13%	-9%	155%	0%
O=C(Oc1c(CN2CCOCC2)cc(Cl)c2cccnc12)c1ccccc1F	10%	22%	-19%	-22%	5.6µM*
Cc1cc(/C=N/NC(N)=S)c(O)c(/C=N/NC(N)=S)c1	40µM*	?	25%	-13%	3%
CC1CN(S(=O)(=O)c2cccc(C(=O)N(C)C3CCCCC3)c2)CC(C)O1 (stereo unspecified)	4%	6%	0%	-5%	·
COc1cc(-c2ccc(Nc3ccccc3C(=O)O)c(OC)c2)ccc1Nc1ccccc1C(=O)O	-9%	-4%	-8%	79µM*	-1%
Cc1ccc(C(CCN(Cc2ccccc2)C(=O)c2ccco2)c2ccco2)cc1 (stereo unspecified)	0%	-2%	?	50µM*	3%
O=C(Nc1ccc(Cl)cc1C(=O)O)c1ccc2c(c1)C(=O)N(Cc1ccco1)C2=O	4%	1%	?	79µM*	-1%
O=C(COCc1cc(-c2ccc3c(c2)OCO3)on1)Nc1cccnc1Cl	-18%	-4%	-5%	0%	0%
O=C(O)C(Cc1c[nH]c2ccccc12)NS(=O)(=O)c1cccc(Cl)c1Cl (stereo unspecified)	2%	11%	45µM*	-14%	0%
SMILES	EPAC1 agonist	EPAC2 ag	EPAC2 antag	EPAC1 antagonist	B2AR arrestin
O=C(/C=C/c1ccc(-c2ccccc2[N+](=O)[O-])o1)c1ccco1	4%	12%	0%	50µM*	0%
CCOC(=O)c1cc2c(ccn2C)n1CC(=O)N1CCN(c2ccc(F)cc2)CC1	-11%	-3%	4%	2%	0%
C/C(CC(=O)Nc1ccc2ccccc2c1)=N\NC(=O)c1cnccn1	40µM*	-1%	-6%	55%	0%
O=C(c1ccccc1)c1cccc2ccccc12	14%	11%	13µM*	-14%	·
OCCNc1c2ccccc2nc2c(F)c(F)c(F)c(F)c12	1%	4%	2%	-20%	6%
CCOc1ccccc1N=NC1C(=O)N(C(N)=S)N=C1C (stereo unspecified)	-5%	-1%	-8%	20%	1.1µM*
CC(NC(=O)c1cc(S(=O)(=O)N2CCOCC2)ccc1N1CCCC1)c1ccc(Cl)c(Cl)c1 (stereo unspecified)	56µM*	6%	14%	7%	0%
CCC[C@H]1CC(=O)C=C(c2ccsc2)ON1C(=O)OC(C)(C)C	-19%	9%	18µM*	-10%	·
Cc1ccc(C)c(S(=O)(=O)N2CCN(C(=O)CCCc3c[nH]c4ccccc34)CC2)c1	112µM*	15%	-7%	-22%	0%
O=C(Oc1ccc2c(c1)O/C(=C\c1ccncc1)C2=O)c1cccs1	-9%	4%	4%	49%	-1%
Cc1csc(=O)n1CCC(=O)OCC(=O)Nc1ccc(S(N)(=O)=O)cc1	-5%	7%	1%	-14%	-2%
N#C/C(=C\c1ccc(N2CCOCC2)o1)c1ccccc1	17%	13%	-1%	6%	0%
Cc1ccc(Nc2c(-c3ccccn3)nc3cccc(C)n23)cc1	-9%	-1%	32µM*	-1%	?
CCOC(=O)C1CCCCN1Cc1cccc(Oc2ccccc2)c1 (stereo unspecified)	-3%	3%	40µM*	-15%	0%
Cc1ccc(C(=O)N2[C@@H]3CN(C)C(=O)[C@@]2(C)[C@H]2C(=O)N(C)C(=O)[C@@H]32)cc1	5%	4%	-4%	-8%	·
N#C/C(=C\c1ccc(Sc2ccc(Cl)cc2)o1)c1nc2ccccc2[nH]1	8%	100µM*	36%	7%	0%
O=[N+]([O-])c1ccc(Sc2cccc[n+]2[O-])c2nonc12	-20%	-10%	56µM*	35µM*	1%
CSC1=NCCN1C(=O)c1ccc2c(c1)OCO2	4%	-6%	-4%	9%	3%
N#C/C(=C\c1ccccn1)c1nc2ccccc2s1	-42%	-107%	25µM*	?	0%
COc1cccc(Nc2ccccc2C(=O)O)c1	8%	2%	-2%	?	0%
COc1ccc(/C=C2/SC(=S)N(NS(=O)(=O)c3ccc(C)cc3)C2=O)cc1	9%	0%	?	?	0%
